Where “and” joins values, the source holds several entries; their conditions need not be identical. Equal values may be shown once. Inconclusive results are not listed. More than one record can exist for a structure, and the calls need not agree. Calls of active or inactive are those of the source. How the source made its calls: active means hit-call score of the fitted dose curve at least 0.9, where 1 is the maximum; inconclusive means response in the unintended direction; inactive means score below 0.9.

Read-out in this assay: Cytochrome P450 2B6 (Homo sapiens) (UniProt P20813)
Kind of assay: CLD_CYP2B6_6hr: CellzDirect (CLD) Gene Expression Assay for xenobiotic metabolism (CYP2B6) at 6 hours (AID 2283677).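 Further: actives raise CYP2B6 transcript above DMSO baseline so AC50 marks an inducer.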 As for the experimental part: CLD_6hr is a cell-based, multiplexed-readout assay that uses hepatocyte, a human liver primary cell, with measurements taken at 6 hours after chemical dosing in a 96-well plate.CLD_CYP2B6_6hr is one of 16 assay component(s) measured or calculated from the CLD_6hr assay. It is designed to make measurements of mRNA induction, a form of inducible reporter, as detected with chemiluminescence signals by Quantitative Nuclease Protection Assay (qNPA) technology.Data from the assay component CLD_CYP2B6_6hr was analyzed at the endpoint, CLD_CYP2B6_6hr, in the positive analysis fitting direction relative to DMSO as the negative control and baseline of activity. Using a type of inducible reporter, gain-of-signal activity can be used to understand changes in the reporter gene as they relate to the gene CYP2B6. Furthermore, this assay endpoint can be referred to as a primary readout. To generalize the intended target to other relatable targets, this assay endpoint is annotated to the cyp intended target family, where subfamily is xenobiotic metabolism.
Human hepatocyte cultures were treated daily for two consecutive days with fresh dosing solutions containing appropriate concentrations of the 320 ToxCast chemicals (chemical identities were blinded to CellzDirect and other ToxCast collaborators), vehicle control (0.2% DMSO), and positive control inducers as summarized in Table 1. Due to the large number of treatment groups and chemicals examined, the ToxCast chemicals were divided into two groups (spanning two independent cultures of hepatocytes from separate donor preparations (Hu778: ToxCast plates 1 and 2; Hu776: ToxCast plates 3 and 4). Each preparation of human hepatocyte cultures was treated with respective vehicle control, medium only control, set of six positive controls/reference chemicals for the five hepatic receptor pathways, and a subset of eight of the ToxCast chemicals (indoxacarb, pyrithiobac-sodium, norflurazon, cyhalofop-butyl, methomyl, thiram, acetochlor, and propiconazole). These replicate data, coupled with internal replicates designed within the blinded ToxCast chemical library, provided additional data to evaluate interindividual differences between hepatocyte preparations and their potential impact on chemical profiles.Cell morphology and integrity were evaluated using phase-contrast microscopy as an indicator of hepatocyte cell health (Tyson & Green, 1987). Cultures for each treatment group (i.e., media, vehicle [0.2% DMSO], positive control inducers [multiple concentrations], and the ToxCast chemicals [multiple concentrations]) were observed and cell morphology was assessed relative to vehicle control cultures at each harvest time point (0, 6, 24, or 48 h). […] Images were evaluated at the conclusion of the study to assess changes in cell integrity and account for the effects of chemical exposure on uncharacteristic changes in concentration-dependent gene expression profiles. The results from these determinations of apparent cytotoxicity were annotated (yes/no) alongside the corresponding qNPA data for reference.At the conclusion of each treatment period, hepatocyte cultures (96-well) were washed with 1 volume of HBSS, lysed by addition of 25 ul ArrayPlate lysis buffer (HTG, Tucson, AZ), and 70 ul/well of Denaturation Oil, denatured by incubation at 95C for 10 min, and frozen at approximately -70C until analysis by nuclease protection assay (qNPA) (Roberts et al., 2007). For qNPA analysis, cell lysates were thawed at 50C for approximately 30 min, qNPA probes were added, and samples were incubated at 95C for 10 min to begin the detection process by denaturing the target RNA, dissociating the duplexes and secondary structure hybridization. At the conclusion of the hybridization period, S1 nuclease reagent was added to each sample to digest all nonprotected nucleotides at 50C for 60-90 min. […]
The AC50 is the midpoint of the concentration-response curve, whichever way the signal moves. For the compound `Fc1ccc(Oc2ccnc3cc(Cl)cc(Cl)c23)cc1`, the concentration at half-maximal activity (AC50) is 20 µM (active).
Take `COc1nc(C)nc(NC(=O)NS(=O)(=O)c2ccccc2CCC(F)(F)F)n1`: the AC50 was 3.21 µM (active) and 1.89 µM (active).
The same measure, in the same setting: then `CCCCC(CC)COC(=O)c1ccccc1C(=O)OCC(CC)CCCC` (stereo not given), with 4.09 µM (active); and `CC1=C(C(=O)Nc2ccccc2)SCCO1`, with 15.2 µM (active).
With `CCCCNC(=O)OCC#CI`, the AC50 is 0.838 µM (active) and the outcome was inactive.
As for `CCNc1nc(Cl)nc(NCC)n1`, the AC50 was 7.74 µM (active).
As to `CO/C=C(/C(=O)OC)c1ccccc1Oc1cc(Oc2ccccc2C#N)ncn1`, the AC50 is 1 µM (active).
For `CC1COC(Cn2cncn2)(c2ccc(Oc3ccc(Cl)cc3)cc2Cl)O1` (stereo not given), the outcome was inactive.
For `CCOC(=O)CC(SP(=S)(OC)OC)C(=O)OCC` (stereo not given), the outcome was inactive.
For the compound `Cc1c(F)c(F)c(COC(=O)C2C(/C=C(\Cl)C(F)(F)F)C2(C)C)c(F)c1F` (stereo not given), the AC50 is 20 µM (active).
On to `COC(=O)C=C(C)OP(=O)(OC)OC`, for which the compound was classed as inactive.
Turning to `COc1cnc(OC)n2nc(NS(=O)(=O)c3c(OCC(F)F)cccc3C(F)(F)F)nc12`, the call was inactive.
Consider `Cc1ccc(-c2c(Cl)nc(C#N)n2S(=O)(=O)N(C)C)cc1`, for which the AC50 is 1.88 µM (active).
Consider `CC(C)C1(C)N=C(c2nc3ccccc3cc2C(=O)O)NC1=O` (stereo not given), for which the call was inactive.
On the same count and under the same terms, with `O=C(O)c1nc(Cl)ccc1Cl` the entry was “inactive”.
Turning to `COC(=O)C(C)Oc1ccc(Oc2ccc(Cl)cc2Cl)cc1` (stereo not given), the AC50 is 3.09 µM (active) and 7.54 µM (active); the call was inactive.
On to `CNC(=S)S`, for which the compound was classed as inactive.
For the compound `Oc1ccccc1-c1ccccc1`, the call was inactive.
Take `OC(c1ccc(Cl)cc1)(c1cncnc1)c1ccccc1Cl` (stereo not given): the AC50 is 0.442 µM (active).
Same read-out and setting: with `N#CC(CCc1ccc(Cl)cc1)(Cn1cncn1)c1ccccc1` (stereo not given) the figure was 0.446 µM (active); with `C#CCOS(=O)OC1CCCCC1Oc1ccc(C(C)(C)C)cc1` (stereo not given), 1.9 µM (active).
On the same count and under the same terms, with `CCOP(=S)(OCC)SCn1c(=O)oc2cc(Cl)ccc21` the figure was 1.61 µM (active); with `CCCCNC(=O)n1c(NC(=O)OC)nc2ccccc21`, 4.17 µM (active).
`CCCCOC(=O)c1ccccc1C(=O)OCCCC`: the result was inactive.
In the case of `CCOC(=O)C(Cl)Cc1cc(-n2nc(C)n(C(F)F)c2=O)c(F)cc1Cl` (stereo not given), the AC50 is 3.01 µM (active).
`O=C(Nc1ccccc1)Nc1ccnc(Cl)c1`: the AC50 was 20 µM (active).
The same measure, in the same setting: then `C=CC1(C)OC(=O)N(c2cc(Cl)cc(Cl)c2)C1=O` (stereo not given), with 8.32 µM (active).
For the compound `O=C(O)COc1nc(Cl)c(Cl)cc1Cl`, the compound was called inactive.
Turning to `CCOc1cc(Oc2ccc(C(F)(F)F)cc2Cl)ccc1[N+](=O)[O-]`, the AC50 was 2.75 µM (active).
On the same count and under the same terms, with `COP(=S)(OC)Oc1nc(Cl)c(Cl)cc1Cl` the figure was 6.24 µM (active); with `COc1ccc(C(c2ccc(OC)cc2)C(Cl)(Cl)Cl)cc1`, 7.31 µM (active).
The same measure, in the same setting: then `N#Cc1nn(-c2c(Cl)cc(C(F)(F)F)cc2Cl)c(N)c1S(=O)C(F)(F)F` (stereo not given), with 2.91 µM (active); and `C=CCC1=C(C)C(OC(=O)C2C(C=C(C)C)C2(C)C)CC1=O` (stereo not given), with 2.82 µM (active).
The same measure, in the same setting: then `CCCC1COC(Cn2cncn2)(c2ccc(Cl)cc2Cl)O1` (stereo not given), with 0.759 µM (active).
For the compound `CCc1nn(C)c(C(=O)NCc2ccc(C(C)(C)C)cc2)c1Cl`, the outcome was inactive.
`CON(C)C(=O)Nc1ccc(Cl)c(Cl)c1`: the AC50 was 1.83 µM (active).
As to `CC(Oc1ccc(Cl)cc1Cl)C(=O)O` (stereo not given), the compound was called inactive.
As for `CCNc1nc(Cl)nc(NC(C)C)n1`, the AC50 is 2.99 µM (active).

The record behind these values is PubChem BioAssay (EPA / NIEHS).
